Test results reported in PubChem BioAssay (EPA / NIEHS).
Records with an inconclusive call do not appear. Calls of active or inactive are those of the source. How the source made its calls, unless noted: active means hit-call score of the fitted dose curve at least 0.9, where 1 is the maximum; inconclusive means response in the unintended direction; inactive means score below 0.9.

How the values were obtained:
[1] = target: human Peroxisome Proliferator-activated Receptor alpha (PPARa), PPARA (gene 5465) (UniProt Q07869); assay: ATG_PPARa_TRANS: Attagene TRANS-FACTORIAL HepG2 Assay for human Peroxisome Proliferator-activated Receptor alpha (PPARa) (AID 2283001);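 on AC50: potency for gain of reporter signal over DMSO so agonist or activator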
Outline: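 Reporter transcripts from GAL4-UAS units in transfected HepG2 were quantified 24 h after dosing. Detection used reverse transcription, PCR, fluorescent primer extension and capillary electrophoresis, with DMSO as baseline.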

[2] = target: Peroxisome proliferator-activated receptor gamma (Homo sapiens) (UniProt P37231); assay: ATG_PPARg_TRANS: Attagene TRANS-FACTORIAL HepG2 Assay for human Peroxisome Proliferator-activated Receptor-gamma (PPARg) (AID 2283007)
Outline: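 Human hepatoma HepG2, transient MRTU transfection, 24 h treatment. mRNA reporter signal by RT-PCR plus capillary electrophoresis, fluorescence detection; fitted for increase over DMSO negative control.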

[3] = target: Retinoic acid receptor RXR-alpha (Homo sapiens) (UniProt P19793); assay: ATG_RXRa_TRANS: Attagene TRANS-FACTORIAL HepG2 Assay for human Retinoid X Receptor alpha (RXRa) (AID 2283012)
Outline: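 Cells (HepG2) carried transiently transfected GAL4-responsive reporter units. Following a 24 h chemical incubation, reporter mRNA induction was read via RT-PCR fragment analysis; DMSO served as negative control and baseline.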

[4] = target: Nuclear receptor subfamily 1 group I member 2 (Homo sapiens) (UniProt O75469); assay: ATG_PXR_TRANS: Attagene TRANS-FACTORIAL HepG2 Assay for human Pregnane X Receptor (PXR) (AID 2283008)
Outline: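 Read-out is fluorescence of labelled reporter cDNA fragments separated by capillary electrophoresis after RT-PCR and HpaI digestion. Source: HepG2 cells carrying PXR-GAL4/UAS reporter constructs, treated 24 h; activity fitted upward relative to DMSO.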

[5] = target: human Retinoid X Receptor beta (RXRb), RXRB (gene 6257) (UniProt P28702); assay: ATG_RXRb_TRANS: Attagene TRANS-FACTORIAL HepG2 Assay for human Retinoid X Receptor beta (RXRb) (AID 2283013)
Outline: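 Multiplexed TRANS reporter assay in HepG2; 24 h dosing; reporter mRNA by RT-PCR/CE fluorescence; gain-of-signal relative to DMSO.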

[6] = target: human Thyroid Receptor alpha (THRa1), THRA (gene 7067) (UniProt P10827); assay: ATG_THRa1_TRANS: Attagene TRANS-FACTORIAL HepG2 Assay for human Thyroid Receptor alpha (THRa1) (AID 2283014)
Outline: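 Transcripts from GAL4-UAS-driven reporters, measured after 24 h compound exposure by RT-PCR plus capillary electrophoresis of 6-FAM-labeled fragments, were fitted for gain of signal relative to DMSO. Cells: transiently transfected HepG2 expressing NR-Gal4 chimeras.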

[7] = target: human Peroxisome Proliferator-activated Receptor delta (PPARd), PPARD (gene 5467) (UniProt Q03181); assay: ATG_PPARd_TRANS: Attagene TRANS-FACTORIAL HepG2 Assay for human Peroxisome Proliferator-activated Receptor delta (PPARd) (AID 2283002)
Outline: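 Read-out is induced reporter mRNA, quantified by RT-PCR with fluorescent labelling and capillary electrophoresis after 24 h dosing. Cells are HepG2 transiently carrying multiple GAL4-UAS reporter units driven by exogenous NR-GAL4 chimeras; DMSO serves as baseline.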

[8] = target: human Retinoic Acid Receptor beta (RARb), RARB (gene 5915) (UniProt P10826); assay: ATG_RARb_TRANS: Attagene TRANS-FACTORIAL HepG2 Assay for human Retinoic Acid Receptor beta (AID 2283004)
Outline: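 Induction of reporter mRNA from a chimeric RARb-Gal4 construct was measured by RT-PCR, FAM labelling, HpaI digestion and capillary electrophoresis. Measurements followed 24 h compound treatment of transiently transfected human HepG2 liver cells, with DMSO as baseline.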

[9] = target: human Retinoic Acid Receptor gamma (RARg), RARG (gene 5916) (UniProt P13631); assay: ATG_RARg_TRANS: Attagene TRANS-FACTORIAL HepG2 Assay for human Retinoic Acid Receptor gamma (RARg) (AID 2283009);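 on AC50: AC50 is for reporter induction above DMSO meaning RARg activation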
Outline: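 HepG2, RARg-GAL4 TRANS system, 24 h exposure; reporter mRNA by RT-PCR + CE fluorescence; increase over DMSO.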

[10] = read-out: Intercellular Adhesion Molecule 1 (ICAM1), ICAM1 (gene 3383); assay: BSK_3C_ICAM1: BioMAP Diversity Plus: 3C Assay for Intercellular Adhesion Molecule 1 (ICAM1) Biomarker Activity (AID 2283003; active means hit-call score of the fitted dose curve at least 0.9, where 1 is the maximum; inactive means score below 0.9); conditions: primary human endothelial cells (HUVEC); actives raise or lower the signal
Outline: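 Human vascular endothelial primary cells, 3C conditions, 24 h treatment. ICAM-1 by ELISA.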

[11] = target: Retinoic acid receptor alpha (Homo sapiens) (UniProt P10276); assay: ATG_RARa_TRANS: Attagene TRANS-FACTORIAL HepG2 Assay for human Retinoic Acid Receptor alpha (RARa) (AID 2283005)
Outline: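 Reporter transcripts, measured by RT-PCR with fluorescent labeling and capillary electrophoresis after 24 h dosing, reflect activity of an exogenous human RARa–GAL4 fusion in transiently transfected HepG2. Fitted for increase relative to DMSO.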

[12] = BSK_3C_Proliferation: Cell Proliferation Assessment in the BioMAP Diversity Plus: 3C Assay (AID 2283006; active means hit-call score of the fitted dose curve at least 0.9, where 1 is the maximum; inactive means score below 0.9;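 on AC50: potency may reflect either rise or fall in cell number versus DMSO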); conditions: primary human endothelial cells (HUVEC)
Outline: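 Proliferation of human vascular endothelial primary cells after 48 h dosing, quantified as SRB-stained protein at 560 nm relative to DMSO.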

[13] = target: human RAR-related Orphan Receptor beta (RORb), RORB (gene 6096) (UniProt Q92753); assay: ATG_RORb_TRANS: Attagene TRANS-FACTORIAL HepG2 Assay for human RAR-related Orphan Receptor beta (RORb) (AID 2283010)
Outline: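 In this TRANS-format test, human HepG2 cells express chimeric NR-Gal4 fusion proteins driving GAL4-UAS reporters. After 24 h dosing, reporter transcripts are measured by fluorescent RT-PCR/capillary electrophoresis, with DMSO as negative control.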

[14] = read-out: E-selectin (Homo sapiens) (UniProt P16581); assay: BSK_3C_Eselectin: BioMAP Diversity Plus: 3C Assay for Eselectin Biomarker Activity (AID 2283015; active means hit-call score of the fitted dose curve at least 0.9, where 1 is the maximum; inactive means score below 0.9); conditions: primary human endothelial cells (HUVEC); actives raise or lower the signal
Outline: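 E-selectin ELISA readout, fitted bidirectionally relative to DMSO, taken 24 h post-dosing in HUVEC cultures of the 3C system. Overt cytotoxicity tracked with sulforhodamine B staining of parallel wells.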

[15] = read-out: Interleukin-1 alpha (IL1a), IL1A (gene 3552); assay: BSK_BE3C_IL1a: BioMAP Diversity Plus: BE3C Assay for Interleukin-1 alpha (IL1a) Biomarker Activity (AID 2283016; active means hit-call score of the fitted dose curve at least 0.9, where 1 is the maximum; inactive means score below 0.9); conditions: primary human bronchial epithelial cells; actives raise or lower the signal
Outline: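 Cultures of primary human bronchial epithelial cells receive test chemical. After 24 h, IL-1a is quantified by ELISA, while parallel wells are fixed in TCA and SRB-stained for total protein. Changes in either direction are fitted relative to DMSO.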

[16] = read-out: Monocyte Chemoattractant Protein-1 (MCP1), CCL2 (gene 6347); assay: BSK_3C_MCP1: BioMAP Diversity Plus: 3C Assay for Monocyte Chemoattractant Protein-1 (MCP1) Biomarker Activity (AID 2283017; active means hit-call score of the fitted dose curve at least 0.9, where 1 is the maximum; inactive means score below 0.9); conditions: primary human endothelial cells (HUVEC); actives raise or lower the signal
Outline: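 MCP-1 was measured by ELISA 24 h after dosing in primary HUVEC 3C cultures and fitted in both directions relative to DMSO; cytotoxicity was checked by SRB total-protein staining in parallel wells.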

[17] = read-out: Monocyte Chemoattractant Protein-1 (MCP1), CCL2 (gene 6347); assay: BSK_4H_MCP1: BioMAP Diversity Plus: 4H Assay for Monocyte Chemoattractant Protein-1 (MCP1) Biomarker Activity (AID 2283018; active means hit-call score of the fitted dose curve at least 0.9, where 1 is the maximum; inactive means score below 0.9); conditions: primary human endothelial cells (HUVEC); actives raise or lower the signal
Outline: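 Readout: MCP-1 ELISA on compound-treated HUVEC, sampled 24 h post-dosing. Baseline and negative control DMSO; bidirectional fit. Overt toxicity checked alongside by sulforhodamine B protein staining at time of biomarker measurement.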

[18] = read-out: Human Leukocyte Antigen - DR isotype (HLADR), HLA-DRA (gene 3122); assay: BSK_3C_HLADR: BioMAP Diversity Plus: 3C Assay for Human Leukocyte Antigen - DR isotype (HLADR) Biomarker Activity (AID 2283019; active means hit-call score of the fitted dose curve at least 0.9, where 1 is the maximum; inactive means score below 0.9); conditions: primary human endothelial cells (HUVEC); actives raise or lower the signal
Outline: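 Bidirectional fitting against DMSO was applied to the HLA-DR ELISA signal from human umbilical vein endothelial cells, 24 h post-dose. Cytotoxicity came from parallel SRB total-protein staining; 3C proliferation was counted by SRB at 48 h.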

[19] = read-out: Interleukin-8 (IL8), CXCL8 (gene 3576); assay: BSK_3C_IL8: BioMAP Diversity Plus: 3C Assay for Interleukin-8 (IL8) Biomarker Activity (AID 2283020; active means hit-call score of the fitted dose curve at least 0.9, where 1 is the maximum; inactive means score below 0.9); conditions: primary human endothelial cells (HUVEC); actives raise or lower the signal
Outline: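 Human vascular endothelial cells (umbilical vein) in the 3C system; IL-8 level detected by ELISA at 24 h post-dose, with DMSO as baseline.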

[20] = target: human RAR-related Orphan Receptor gamma (RORg), RORC (gene 6097) (UniProt P51449); assay: ATG_RORg_TRANS: Attagene TRANS-FACTORIAL HepG2 Assay for human RAR-related Orphan Receptor gamma (RORg) (AID 2283011)
Outline: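 Reporter transcripts from a transfected RORg-GAL4 chimera in HepG2 cells were quantified 24 h after dosing by RT-PCR, 6-FAM labelling, HpaI digestion and capillary electrophoresis; increases over DMSO baseline were fitted.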

Measured: AC50

Sequence of Peroxisome proliferator-activated receptor gamma (Homo sapiens) (P37231 whole entry, looked up): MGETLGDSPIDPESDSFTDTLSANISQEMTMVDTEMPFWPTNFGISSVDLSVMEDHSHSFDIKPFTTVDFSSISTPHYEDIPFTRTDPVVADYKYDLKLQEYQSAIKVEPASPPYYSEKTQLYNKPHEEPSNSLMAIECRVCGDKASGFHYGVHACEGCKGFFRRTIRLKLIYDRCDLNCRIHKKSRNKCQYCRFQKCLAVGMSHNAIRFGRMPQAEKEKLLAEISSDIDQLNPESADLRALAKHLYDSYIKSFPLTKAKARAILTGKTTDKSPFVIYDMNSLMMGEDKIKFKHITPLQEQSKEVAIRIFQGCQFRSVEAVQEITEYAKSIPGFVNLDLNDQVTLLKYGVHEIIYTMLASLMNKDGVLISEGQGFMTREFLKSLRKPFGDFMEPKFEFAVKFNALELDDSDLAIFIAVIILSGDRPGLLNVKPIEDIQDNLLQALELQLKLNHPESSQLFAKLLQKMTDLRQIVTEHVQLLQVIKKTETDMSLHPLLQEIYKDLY
Sequence of Nuclear receptor subfamily 1 group I member 2 (Homo sapiens) (O75469 whole entry, looked up, the tested form may be a part): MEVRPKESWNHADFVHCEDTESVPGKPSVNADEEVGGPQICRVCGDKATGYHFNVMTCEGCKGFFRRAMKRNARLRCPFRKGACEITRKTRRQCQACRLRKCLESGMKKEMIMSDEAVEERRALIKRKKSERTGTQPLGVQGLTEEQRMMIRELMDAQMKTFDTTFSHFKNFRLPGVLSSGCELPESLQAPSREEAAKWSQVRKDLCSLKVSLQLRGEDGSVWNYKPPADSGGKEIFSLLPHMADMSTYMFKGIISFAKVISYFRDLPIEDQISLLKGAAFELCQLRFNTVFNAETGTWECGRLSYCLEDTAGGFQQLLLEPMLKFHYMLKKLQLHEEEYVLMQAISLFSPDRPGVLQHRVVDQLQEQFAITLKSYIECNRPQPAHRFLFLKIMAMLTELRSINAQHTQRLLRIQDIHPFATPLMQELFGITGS
Sequence of human Retinoic Acid Receptor gamma (RARg), RARG (gene 5916) (P13631 whole entry, looked up, the tested form may be a part): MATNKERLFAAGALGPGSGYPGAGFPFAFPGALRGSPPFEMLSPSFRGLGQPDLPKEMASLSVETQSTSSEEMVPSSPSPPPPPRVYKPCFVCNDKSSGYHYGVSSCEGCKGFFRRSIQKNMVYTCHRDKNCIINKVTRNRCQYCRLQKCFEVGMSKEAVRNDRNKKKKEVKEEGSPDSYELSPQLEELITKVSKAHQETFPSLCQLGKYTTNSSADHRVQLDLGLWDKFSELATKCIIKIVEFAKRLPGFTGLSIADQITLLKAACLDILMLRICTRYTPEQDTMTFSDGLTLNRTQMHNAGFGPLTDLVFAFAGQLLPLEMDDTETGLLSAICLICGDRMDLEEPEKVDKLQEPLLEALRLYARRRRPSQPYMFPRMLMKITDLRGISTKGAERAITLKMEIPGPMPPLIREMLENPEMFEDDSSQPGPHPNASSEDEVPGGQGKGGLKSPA
Sequence of human Peroxisome Proliferator-activated Receptor delta (PPARd), PPARD (gene 5467) (Q03181 whole entry, looked up, the tested form may be a part): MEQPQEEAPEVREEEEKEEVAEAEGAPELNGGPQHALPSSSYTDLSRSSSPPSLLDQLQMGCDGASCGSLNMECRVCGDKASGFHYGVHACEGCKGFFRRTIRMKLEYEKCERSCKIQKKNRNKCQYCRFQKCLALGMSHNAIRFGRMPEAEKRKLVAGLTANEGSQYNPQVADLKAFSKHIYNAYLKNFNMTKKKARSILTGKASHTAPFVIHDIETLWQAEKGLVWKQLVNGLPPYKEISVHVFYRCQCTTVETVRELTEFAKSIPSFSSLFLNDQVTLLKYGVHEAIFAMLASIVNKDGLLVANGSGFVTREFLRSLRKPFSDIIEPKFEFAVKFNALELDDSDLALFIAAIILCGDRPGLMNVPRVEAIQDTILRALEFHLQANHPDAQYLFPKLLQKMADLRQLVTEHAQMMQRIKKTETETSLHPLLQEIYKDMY
Sequence of human Retinoic Acid Receptor beta (RARb), RARB (gene 5915) (P10826 whole entry, looked up, the tested form may be a part): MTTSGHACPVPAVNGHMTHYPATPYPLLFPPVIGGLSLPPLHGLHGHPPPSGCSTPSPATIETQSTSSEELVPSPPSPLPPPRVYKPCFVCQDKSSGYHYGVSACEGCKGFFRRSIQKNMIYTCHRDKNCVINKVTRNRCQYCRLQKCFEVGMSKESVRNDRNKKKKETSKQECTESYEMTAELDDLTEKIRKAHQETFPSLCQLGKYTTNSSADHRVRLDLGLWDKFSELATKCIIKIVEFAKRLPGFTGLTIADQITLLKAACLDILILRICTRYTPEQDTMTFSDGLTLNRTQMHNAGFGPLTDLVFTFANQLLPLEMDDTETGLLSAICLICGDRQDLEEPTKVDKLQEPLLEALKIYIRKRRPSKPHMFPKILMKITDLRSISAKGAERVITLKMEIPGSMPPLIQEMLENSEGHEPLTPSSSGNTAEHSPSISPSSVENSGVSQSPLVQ
Sequence of Retinoic acid receptor alpha (Homo sapiens) (P10276 whole entry, looked up, the tested form may be a part): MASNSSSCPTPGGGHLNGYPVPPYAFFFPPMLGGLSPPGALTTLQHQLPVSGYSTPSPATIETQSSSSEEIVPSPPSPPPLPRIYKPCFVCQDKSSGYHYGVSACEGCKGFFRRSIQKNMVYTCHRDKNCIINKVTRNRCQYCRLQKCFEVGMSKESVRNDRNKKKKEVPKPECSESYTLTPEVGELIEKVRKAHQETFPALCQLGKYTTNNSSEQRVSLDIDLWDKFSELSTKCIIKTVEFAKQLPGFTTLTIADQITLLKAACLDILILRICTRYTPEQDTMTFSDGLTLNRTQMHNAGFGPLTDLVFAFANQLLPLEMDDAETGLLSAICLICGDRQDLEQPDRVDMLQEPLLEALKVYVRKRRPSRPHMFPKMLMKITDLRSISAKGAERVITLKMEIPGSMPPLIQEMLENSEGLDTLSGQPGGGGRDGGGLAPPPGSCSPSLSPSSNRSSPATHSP
Sequence of human Retinoid X Receptor beta (RXRb), RXRB (gene 6257) (P28702 whole entry, looked up): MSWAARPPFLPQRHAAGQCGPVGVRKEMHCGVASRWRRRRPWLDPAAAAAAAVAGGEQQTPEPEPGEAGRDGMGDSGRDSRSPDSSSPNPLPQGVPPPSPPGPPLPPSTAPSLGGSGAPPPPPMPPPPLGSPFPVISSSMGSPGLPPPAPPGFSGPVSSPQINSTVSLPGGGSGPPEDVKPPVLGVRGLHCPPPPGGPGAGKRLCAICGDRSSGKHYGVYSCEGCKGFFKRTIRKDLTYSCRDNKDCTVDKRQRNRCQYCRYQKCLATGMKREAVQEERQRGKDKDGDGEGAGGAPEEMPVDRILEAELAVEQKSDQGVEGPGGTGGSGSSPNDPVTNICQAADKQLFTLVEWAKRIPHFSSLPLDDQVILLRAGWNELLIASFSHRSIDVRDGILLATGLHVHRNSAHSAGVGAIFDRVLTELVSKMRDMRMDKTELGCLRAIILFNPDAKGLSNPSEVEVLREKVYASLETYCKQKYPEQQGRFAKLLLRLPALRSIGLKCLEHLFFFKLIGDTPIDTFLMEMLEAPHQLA
Sequence of E-selectin (Homo sapiens) (P16581 whole entry, looked up): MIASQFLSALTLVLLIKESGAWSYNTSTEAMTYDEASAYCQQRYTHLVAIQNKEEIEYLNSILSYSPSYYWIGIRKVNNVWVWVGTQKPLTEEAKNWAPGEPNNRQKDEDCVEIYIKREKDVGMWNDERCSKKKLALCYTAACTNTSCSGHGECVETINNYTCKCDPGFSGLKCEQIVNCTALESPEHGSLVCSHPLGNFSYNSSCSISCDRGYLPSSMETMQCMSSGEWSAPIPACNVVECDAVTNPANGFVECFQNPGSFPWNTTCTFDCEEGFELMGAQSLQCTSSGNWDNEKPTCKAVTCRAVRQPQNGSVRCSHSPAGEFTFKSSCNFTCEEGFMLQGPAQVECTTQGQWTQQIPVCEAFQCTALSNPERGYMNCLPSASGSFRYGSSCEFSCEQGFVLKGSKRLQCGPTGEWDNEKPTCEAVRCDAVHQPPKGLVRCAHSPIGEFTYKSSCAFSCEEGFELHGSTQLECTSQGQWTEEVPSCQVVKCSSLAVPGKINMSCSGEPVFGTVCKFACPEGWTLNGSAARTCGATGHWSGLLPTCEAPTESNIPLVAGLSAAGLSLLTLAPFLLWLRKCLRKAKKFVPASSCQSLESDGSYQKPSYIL
Sequence of human Thyroid Receptor alpha (THRa1), THRA (gene 7067) (P10827 whole entry, looked up, the tested form may be a part): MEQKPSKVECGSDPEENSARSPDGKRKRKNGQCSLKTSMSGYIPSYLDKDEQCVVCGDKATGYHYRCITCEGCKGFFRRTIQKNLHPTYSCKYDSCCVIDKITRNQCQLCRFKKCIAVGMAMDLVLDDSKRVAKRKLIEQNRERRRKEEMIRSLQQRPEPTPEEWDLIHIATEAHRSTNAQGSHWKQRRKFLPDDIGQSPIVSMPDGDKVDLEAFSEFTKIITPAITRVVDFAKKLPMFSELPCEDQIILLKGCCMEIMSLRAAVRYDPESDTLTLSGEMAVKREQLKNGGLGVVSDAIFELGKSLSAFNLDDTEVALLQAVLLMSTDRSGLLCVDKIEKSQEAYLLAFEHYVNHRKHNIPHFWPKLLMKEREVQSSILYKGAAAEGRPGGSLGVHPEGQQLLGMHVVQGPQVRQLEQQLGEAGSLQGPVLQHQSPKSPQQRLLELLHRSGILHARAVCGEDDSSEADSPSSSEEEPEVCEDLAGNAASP
Sequence of human Peroxisome Proliferator-activated Receptor alpha (PPARa), PPARA (gene 5465) (Q07869 whole entry, looked up, the tested form may be a part): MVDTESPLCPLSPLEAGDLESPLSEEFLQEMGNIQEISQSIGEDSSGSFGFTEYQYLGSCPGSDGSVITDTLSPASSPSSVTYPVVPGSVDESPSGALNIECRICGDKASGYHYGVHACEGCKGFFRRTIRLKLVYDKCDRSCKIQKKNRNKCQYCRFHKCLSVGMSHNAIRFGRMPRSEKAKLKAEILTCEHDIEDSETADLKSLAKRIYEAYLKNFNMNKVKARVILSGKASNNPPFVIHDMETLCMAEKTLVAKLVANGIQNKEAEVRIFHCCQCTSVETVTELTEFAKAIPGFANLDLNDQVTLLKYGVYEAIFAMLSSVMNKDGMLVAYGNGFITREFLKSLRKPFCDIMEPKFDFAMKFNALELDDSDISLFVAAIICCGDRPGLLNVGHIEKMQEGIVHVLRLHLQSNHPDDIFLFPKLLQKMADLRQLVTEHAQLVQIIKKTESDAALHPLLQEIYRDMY

CCCCCCCCCCOS(=O)(=O)O
active: [1] 27.6 µM | [2] 22.6 µM
inactive: [3]

CCc1ccc2c(c1)C(=O)c1ccccc1C2=O
inactive: [1] | [3] | [5] | [6]
active: [2] 24.3 µM | [4] 4.34 µM

CCOc1ccc(N)c([N+](=O)[O-])c1
inactive: [1] | [4] | [3] | [5] | [6]

C=C1[C@H]2CC[C@@H]3[C@H]2C(C)(C)CCC[C@]13C
inactive: [7] | [8] | [2] | [4] | [9] | [3] | [5]

C=C[Si](OC(C)=O)(OC(C)=O)OC(C)=O
inactive: [7] | [10] | [11] | [12] | [9] | [13] | [6] | [14] | [15] | [16] | [17] | [18] | [19]

CC(C)C(=O)C(C)C
active: [2] 6.38 µM
inactive: [7] | [10] | [12] | [6] | [14] | [15] | [16] | [17] | [18] | [19]

[Cl][Bi]([Cl])([c]1ccccc1)([c]1ccccc1)[c]1ccccc1
active: [1] 5.11 µM | [2] 1.17 µM | [3] 5.6 µM | [5] 1.04 µM
inactive: [4] | [6]

CN(C)CCCN(C)C
inactive: [7] | [8] | [11] | [2] | [13] | [3] | [6]

CCN(CC)c1ccc(C(=O)c2ccccc2C(=O)O)c(O)c1
inactive: [1] | [20] | [6]
active: [2] 30 µM

CC(=O)OCC(C)OC(C)=O (stereo not drawn)
inactive: [7] | [8] | [4] | [13] | [20]

C=C(C)C(=O)OCCOc1ccccc1
inactive: [1] | [4]
active: [2] 28.5 µM | [3] 26.5 µM

CC(C)(c1cc(Br)c(OCCO)c(Br)c1)c1cc(Br)c(OCCO)c(Br)c1
active: [10] 28 µM | [12] 11.9 µM | [2] 2.78 µM | [4] 1.71 µM | [9] 0.454 µM | [3] 81 µM | [14] 16.2 µM | [16] 11.7 µM | [17] 5.24 µM | [18] 18.6 µM | [19] 16.2 µM
inactive: [7] | [8] | [11] | [6] | [15]

CCOC(=O)NNc1nncc2ccccc12
inactive: [7] | [8] | [4] | [9] | [3] | [6]

CNC(=S)NN
inactive: [7] | [8] | [11] | [9] | [13] | [20] | [3] | [5] | [6]

O=C(O)Cc1c(Cl)ccc(Cl)c1Cl
active: [2] 52.1 µM
inactive: [7] | [8] | [4] | [9] | [3] | [6]

N=c1ccn2c(n1)O[C@H]1[C@H](O)[C@@H](CO)O[C@H]12
inactive: [1] | [6]

COc1ccc(-c2coc3cc(O)ccc3c2=O)cc1
inactive: [1] | [2] | [3] | [5]

Cc1cccc(OCCOc2cccc(C)c2)c1
active: [2] 25.7 µM
inactive: [1] | [4] | [3]

O=C(O)c1cc2ccccc2nc1C(=O)O
inactive: [1] | [2] | [4] | [5]

C=CC=CC=CCCCCC
inactive: [7] | [10] | [12] | [13] | [6] | [14] | [15] | [16] | [17] | [18] | [19]
active: [2] 6.66 µM | [4] 6.77 µM

COC(=O)/C=C\C(=O)O
active: [2] 35.2 µM
inactive: [1] | [20]

CCC(C)(C)C1CCCCC1OC(C)=O (stereo not drawn)
active: [5] 74.1 µM
inactive: [7] | [8] | [2] | [4] | [9] | [3]

CCCCC/C=C\CCC=O
active: [2] 53.6 µM
inactive: [1] | [4] | [5]

O=C(Cl)c1cc(C(=O)Cl)cc(C(=O)Cl)c1
active: [10] 12.7 µM | [12] 6.87 µM | [14] 15.1 µM | [15] 29.5 µM | [16] 11.6 µM | [17] 12.8 µM | [18] 10.5 µM | [19] 9.93 µM
inactive: [7] | [2] | [3] | [6]

CCCCC(CC)COC(=O)c1ccccc1O (stereo not drawn)
inactive: [7] | [10] | [8] | [11] | [2] | [4] | [13] | [20] | [3] | [15]
active: [12] 17.3 µM | [14] 10 µM | [16] 15.9 µM | [17] 16.2 µM | [18] 18.1 µM | [19] 10 µM

CCCCCCOc1cc(C)c(O)c(C)c1C
inactive: [7] | [8] | [11] | [4]
active: [2] 11.1 µM

CC(C)(C)c1ccc(OC(=O)c2ccccc2O)cc1
active: [5] 177 µM
inactive: [1] | [2] | [4] | [3]
